Reference: PubChem BioAssay (NCATS)
Records with an inconclusive call do not appear. Calls of active or inactive are those of the source. Unless noted, calls follow the shape of the dose curve; as a rule, active = well fitted curve in either direction with a large enough effect (not every such curve was filed as active); inconclusive = small, poorly fitted or top-dose-only effect, or another doubt; inactive = flat fitted curve, though single readings scatter.

Key:
[1] = biological target: Lysosomal acid glucosylceramidase (Homo sapiens) (UniProt P04062); assay: Glucocerebrosidase-p2 (AID 348; in the data active = potency below about 10 µM; also: potency is read from the fitted curve at half-maximal effect); conditions: purified GBA, blue fluorogenic substrate, 40 min
Sequence of Lysosomal acid glucosylceramidase (Homo sapiens) (P04062 whole entry, looked up): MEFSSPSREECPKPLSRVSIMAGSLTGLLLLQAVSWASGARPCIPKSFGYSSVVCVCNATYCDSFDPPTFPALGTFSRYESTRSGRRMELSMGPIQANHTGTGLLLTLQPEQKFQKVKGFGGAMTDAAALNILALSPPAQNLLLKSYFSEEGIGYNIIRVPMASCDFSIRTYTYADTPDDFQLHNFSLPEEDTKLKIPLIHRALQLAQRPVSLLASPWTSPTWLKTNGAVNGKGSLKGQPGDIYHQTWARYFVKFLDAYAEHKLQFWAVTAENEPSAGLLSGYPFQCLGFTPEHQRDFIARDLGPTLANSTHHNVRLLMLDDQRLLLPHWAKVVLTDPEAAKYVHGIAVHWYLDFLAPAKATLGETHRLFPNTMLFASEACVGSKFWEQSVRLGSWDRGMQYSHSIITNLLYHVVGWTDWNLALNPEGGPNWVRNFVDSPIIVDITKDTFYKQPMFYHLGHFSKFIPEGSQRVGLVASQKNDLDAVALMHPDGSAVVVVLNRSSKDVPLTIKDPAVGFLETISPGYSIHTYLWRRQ
Outline: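 Normal human glucocerebrosidase (0.2 nM) with blue fluorogenic substrate (80 uM final) in citrate/phosphate pH 5.9 with 10mM sodium taurocholate, 0.01% tween-20; 40 min RT, NaOH/glycine stop; fluorescence Ex 365/Em 440; AC50 from a titration from 0.6 nM upwards.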

[2] = AP1 Signaling Pathway (AID 357); conditions: ME-180 AP-1-bla reporter, EGF-induced, beta-lactamase ratio, 5 h; at 7.69 µM (top of the series) unless noted;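 also: ME-180 reporter cells stimulated with EGF at its EC50 level; % is scaled to controls: 0 for no effect and ±100 for the full control effect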
Outline: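 Beta-lactamase reporter under AP-1 response element, ME-180 background. Stimulus: EC50 EGF. Compound exposure 5 h, 37 °C. Detection: CCF4, 2.5 h RT, 460/530 nm. Values: AC50 from titration.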

[3] = biological target: Cytochrome P450 1A2 (Homo sapiens) (UniProt P05177); assay: p450-cyp1a2 (AID 410; calls by dose curve; also: potency is read from the fitted curve at half-maximal effect;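 as to activity change, negative = inhibition: -100% = full effect of reference inhibitor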); conditions: recombinant CYP1A2, luciferin-ME demethylation, luminescence; series mostly up to 11.4 µM
Sequence of Cytochrome P450 1A2 (Homo sapiens) (P05177 whole entry, looked up): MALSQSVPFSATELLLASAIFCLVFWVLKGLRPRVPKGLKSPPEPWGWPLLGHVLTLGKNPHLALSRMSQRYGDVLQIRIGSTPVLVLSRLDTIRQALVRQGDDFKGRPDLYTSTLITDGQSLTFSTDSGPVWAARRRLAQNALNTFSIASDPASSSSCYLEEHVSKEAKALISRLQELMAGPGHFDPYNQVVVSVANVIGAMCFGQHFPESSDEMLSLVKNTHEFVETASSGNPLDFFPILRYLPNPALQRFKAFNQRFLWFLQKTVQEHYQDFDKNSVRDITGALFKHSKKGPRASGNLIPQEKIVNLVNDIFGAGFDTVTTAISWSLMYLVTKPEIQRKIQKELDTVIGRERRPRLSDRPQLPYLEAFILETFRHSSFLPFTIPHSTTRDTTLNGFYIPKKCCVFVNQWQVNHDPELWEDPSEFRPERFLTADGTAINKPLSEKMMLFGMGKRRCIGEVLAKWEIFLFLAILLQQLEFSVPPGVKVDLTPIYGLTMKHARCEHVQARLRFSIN
Outline: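 20nM CYP1A2, 100uM Luciferin-ME (=Km), 100mM KPO4; cpd 10 min RT; +NADPH regen, 60 min RT; stop/detect 20 min; luminescence. Normalized to furafylline 57 uM = full inhibition.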

[4] = NFAT Signaling Pathway (AID 444); conditions: Jurkat NFAT-bla M1, carbachol, beta-lactamase ratio, 5 h; at 7.69 µM (top of the series) unless noted;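 also: carbachol stimulus at about its EC50 of 1 µM final; % is scaled to controls: 0 for no effect and ±100 for the full control effect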
Outline: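 Jurkat cells carrying an NFAT-driven β-lactamase reporter and co-transfected muscarinic M1 receptor were treated with compound plus carbachol (1 uM final, an EC50 level) for 5 h at 37 °C. CCF4 loading followed for 1 h at RT; 460/530 nm ratio gave %activity.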

[5] = Stat Signaling Pathway (AID 446); conditions: ME-180 SIE beta-lactamase reporter, IL-6 stimulated, 5 h; at 7.69 µM (top of the series) unless noted;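 also: ME-180 cervical cancer cells given 40 pM IL-6 alongside compound; SIE-controlled beta-lactamase reporter measured as 460/530 nm FRET emission ratio; % is scaled to controls: 0 for no effect and ±100 for the full control effect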
Outline: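 Normalization used AC90 stimulation (300 pM IL-6) and AC90 inhibition (125 nM pan-JAK inhibitor at 40 pM IL-6). The underlying signal is SIE-driven beta-lactamase in ME-180 cells after 5 h IL-6 exposure with compound.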

[6] = biological target: Glucocorticoid receptor (Homo sapiens) (UniProt P04150); assay: GR-GFP Redistribution (AID 450;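 active = compounds whose dose series gives a full or clear partial fitted curve of increased nuclear translocation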; also: potency is read from the fitted curve at half-maximal effect); conditions: U2OS GR-GFP nuclear translocation, laser cytometry, 2 h
Sequence of Glucocorticoid receptor (Homo sapiens) (P04150 whole entry, looked up, the tested form may be a part): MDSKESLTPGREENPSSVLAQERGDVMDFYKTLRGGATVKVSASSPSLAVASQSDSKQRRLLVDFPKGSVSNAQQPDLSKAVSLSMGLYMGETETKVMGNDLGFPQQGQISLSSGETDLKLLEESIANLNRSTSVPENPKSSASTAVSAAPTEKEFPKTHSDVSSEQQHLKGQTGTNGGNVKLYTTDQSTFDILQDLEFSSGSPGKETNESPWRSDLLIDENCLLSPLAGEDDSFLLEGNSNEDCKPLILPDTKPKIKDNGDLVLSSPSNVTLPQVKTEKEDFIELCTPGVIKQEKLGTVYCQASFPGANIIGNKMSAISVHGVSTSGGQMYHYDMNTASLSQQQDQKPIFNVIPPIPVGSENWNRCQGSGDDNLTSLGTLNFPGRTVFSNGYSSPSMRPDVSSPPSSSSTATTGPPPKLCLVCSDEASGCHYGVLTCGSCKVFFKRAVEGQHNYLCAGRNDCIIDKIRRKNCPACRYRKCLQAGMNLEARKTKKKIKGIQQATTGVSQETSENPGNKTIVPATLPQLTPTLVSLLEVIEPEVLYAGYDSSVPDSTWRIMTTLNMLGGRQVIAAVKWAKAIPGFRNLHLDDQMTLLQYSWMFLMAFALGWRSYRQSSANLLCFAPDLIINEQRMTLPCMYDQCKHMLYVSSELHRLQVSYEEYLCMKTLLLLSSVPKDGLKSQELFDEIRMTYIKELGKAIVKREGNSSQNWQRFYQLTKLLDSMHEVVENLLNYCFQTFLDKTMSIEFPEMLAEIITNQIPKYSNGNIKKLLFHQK

[7] = biological target: Glucocorticoid receptor (Homo sapiens) (UniProt P04150); assay: GR-EFC Redistribution (AID 451; calls by dose curve; also: potency is read from the fitted curve at half-maximal effect); conditions: CHO-K1 GR-EFC translocation, beta-gal luminescence, 2 h
Outline: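 CHO-K1 cells stably expressing nuclear-localized β-gal enzyme acceptor and GR fused C-terminally to the enzyme donor fragment; ligand-driven nuclear translocation restores β-gal by complementation. Compounds titrated up to 46 uM final, 2 h at 37 °C; luminescence read.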

[8] = biological target: Mitogen-activated protein kinase 10 (Mus musculus) (UniProt Q61831); assay: JNK3 AlphaScreen Assay (AID 530); conditions: JNK3 lysate, c-Jun phosphorylation; series mostly up to 57.1 µM;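 also: kinase came from lysate of stimulated human HepG2 cells; signal reports phosphorylation of biotinylated GST-cJun 1-79 at Ser73 with 10 µM ATP; % is scaled to controls: 0 for no effect and ±100 for the full control effect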
Outline: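 Biotinylated GST-cJun(1-79) served as substrate for JNK3 in HepG2 lysates stimulated with IL-1beta and TNF-alpha. ATP was 10 uM final, pH 7.6. Ser73 phosphorylation was quantified by AlphaScreen (680 nm excitation).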

[9] = biological target: 3',5'-cyclic-AMP phosphodiesterase 4B (Homo sapiens) (UniProt Q07343); assay: qHTS Assay for Inhibitors of PDE-IV (AID 607; active = well fitted activation curve with a large enough effect in the main read-out, with a control signal flat, not every such curve was filed as active; also: % of control where 0% means no effect); conditions: HEK293 ACTOne CNG channel cells, membrane potential fluorescence; series mostly up to 22.9 µM
Sequence of 3',5'-cyclic-AMP phosphodiesterase 4B (Homo sapiens) (Q07343 whole entry, looked up): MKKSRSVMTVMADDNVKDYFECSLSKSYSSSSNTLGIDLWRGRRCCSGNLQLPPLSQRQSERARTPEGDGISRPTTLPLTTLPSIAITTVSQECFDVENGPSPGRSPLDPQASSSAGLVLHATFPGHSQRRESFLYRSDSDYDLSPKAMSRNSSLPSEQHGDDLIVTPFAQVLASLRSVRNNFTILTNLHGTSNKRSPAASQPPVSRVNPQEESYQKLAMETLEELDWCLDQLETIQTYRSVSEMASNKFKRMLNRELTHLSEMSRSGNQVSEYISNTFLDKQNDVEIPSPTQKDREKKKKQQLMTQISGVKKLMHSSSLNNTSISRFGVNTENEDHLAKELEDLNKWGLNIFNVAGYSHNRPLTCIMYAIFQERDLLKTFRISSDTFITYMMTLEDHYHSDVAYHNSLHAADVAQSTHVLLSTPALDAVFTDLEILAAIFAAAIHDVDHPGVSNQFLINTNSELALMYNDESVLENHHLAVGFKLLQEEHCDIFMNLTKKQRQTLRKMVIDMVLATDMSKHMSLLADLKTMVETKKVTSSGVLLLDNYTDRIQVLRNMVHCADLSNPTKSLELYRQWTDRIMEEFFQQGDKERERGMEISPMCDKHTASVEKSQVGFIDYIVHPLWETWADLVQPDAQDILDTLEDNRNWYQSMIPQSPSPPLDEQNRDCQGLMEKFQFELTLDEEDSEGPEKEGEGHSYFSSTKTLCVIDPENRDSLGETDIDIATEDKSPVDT
Outline: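 HEK293 ACTOne cells with CNG channel (1000/well), endogenous PDE4; membrane potential dye, compounds up to 22.9 uM final. Fluorescence Ex 535/Em 590; RO 20-1724 (100 uM final) as reference.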

[10] = qHTS Assay for Identification of Small Molecule Agonists for Hypoxia Response Element Signaling Pathway (AID 914; active = well fitted activation curve with a large enough effect in the signal ratio, with a control signal flat, not every such curve was filed as active; the % refers to the signal ratio; also: % of control where 0% means no effect); conditions: ME-180 (cervical carcinoma) HRE-bla reporter, beta-lactamase ratio, CoCl2, 17 h; stronger effect = higher value
Outline: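 qHTS titration; ME-180 HRE-bla cells; EC50 CoCl2 co-treatment, 17 h at 37 degrees Celsius; CCF4 dye, ex 405nm, em 460nm and 530nm; %Activity from ratio; AC50.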

[11] = biological target: Cytochrome P450 2C19 (Homo sapiens) (UniProt P33261); assay: qHTS Assay for Inhibitors and Substrates of Cytochrome P450 2C19 (AID 899; active = well fitted curve in the direction sought with a large enough effect; an effect the other way counts as inactive or inconclusive; also: nearly all actives have a fitted effect of over 60% in size; also: potency is read from the fitted curve at half-maximal effect); conditions: recombinant CYP2C19, luciferin-H EGE luminescence; series mostly up to 11.4 µM
Sequence of Cytochrome P450 2C19 (Homo sapiens) (P33261 whole entry, looked up): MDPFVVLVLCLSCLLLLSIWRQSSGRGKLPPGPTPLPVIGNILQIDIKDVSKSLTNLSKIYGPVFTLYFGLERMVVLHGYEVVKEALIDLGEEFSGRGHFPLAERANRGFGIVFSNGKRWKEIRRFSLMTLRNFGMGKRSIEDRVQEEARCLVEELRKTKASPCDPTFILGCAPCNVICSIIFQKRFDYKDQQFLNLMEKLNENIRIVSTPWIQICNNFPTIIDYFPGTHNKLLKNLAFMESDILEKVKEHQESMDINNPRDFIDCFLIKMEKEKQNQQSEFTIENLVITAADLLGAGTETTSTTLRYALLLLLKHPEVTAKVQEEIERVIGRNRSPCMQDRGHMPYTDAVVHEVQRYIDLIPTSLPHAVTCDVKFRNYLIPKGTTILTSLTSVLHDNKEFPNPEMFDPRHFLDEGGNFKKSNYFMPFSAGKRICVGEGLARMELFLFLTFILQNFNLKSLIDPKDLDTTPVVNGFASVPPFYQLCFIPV
Outline: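 Human CYP2C19 (5nM) with Luciferin-H EGE at 10uM (its KM) in 50mM KPO4 was preincubated with compound for 10 min at 37C. NADPH regeneration started a 60 min 37C reaction. Luciferin was read by luminescence, normalized to 57uM ketoconazole.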

[12] = biological target: Cytochrome P450 2D6 (Homo sapiens) (UniProt P10635); assay: qHTS Assay for Inhibitors and Substrates of Cytochrome P450 2D6 (AID 891; active = well fitted curve in the direction sought with a large enough effect; an effect the other way counts as inactive or inconclusive;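 also: luciferin methyl ether substrate demethylated by CYP2D6 with NADPH regeneration; % is scaled to controls: 0 for no effect and ±100 for the full control effect; nearly all actives have a fitted effect of over 60% in size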); conditions: recombinant CYP2D6, luciferin-ME EGE luminescence; series mostly up to 11.4 µM
Sequence of Cytochrome P450 2D6 (Homo sapiens) (P10635 whole entry, looked up): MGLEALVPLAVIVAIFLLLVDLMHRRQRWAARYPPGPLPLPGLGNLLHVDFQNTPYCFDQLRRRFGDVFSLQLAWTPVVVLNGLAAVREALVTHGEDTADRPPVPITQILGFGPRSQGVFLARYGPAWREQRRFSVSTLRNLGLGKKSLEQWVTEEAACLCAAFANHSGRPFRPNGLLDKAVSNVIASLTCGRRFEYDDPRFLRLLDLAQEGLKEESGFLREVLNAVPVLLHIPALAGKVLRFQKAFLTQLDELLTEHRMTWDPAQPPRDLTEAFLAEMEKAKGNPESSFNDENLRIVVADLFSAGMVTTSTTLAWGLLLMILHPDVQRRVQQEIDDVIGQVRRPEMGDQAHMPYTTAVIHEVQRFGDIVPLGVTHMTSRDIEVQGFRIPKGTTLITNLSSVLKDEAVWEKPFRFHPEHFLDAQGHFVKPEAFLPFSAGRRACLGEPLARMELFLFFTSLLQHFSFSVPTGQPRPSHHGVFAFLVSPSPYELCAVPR
Outline: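 Luminescent read-out of luciferin formed by 5 nM human CYP2D6 demethylating 30 uM Luciferin-ME EGE (Km level) over 60 min at room temperature after NADPH regeneration addition. Data normalized to full inhibition by 1.43 uM quinidine.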

[13] = biological target: Cytochrome P450 3A4 (Homo sapiens) (UniProt P08684); assay: qHTS Assay for Activators of Cytochrome P450 3A4 (AID 885; active = well fitted curve in the direction sought with a large enough effect; an effect the other way counts as inactive or inconclusive; also: nearly all actives have a fitted effect of over 65% in size); conditions: recombinant CYP3A4, Luciferin-PPXE luminescence, 60 min; series mostly up to 57.1 µM
Sequence of Cytochrome P450 3A4 (Homo sapiens) (P08684 whole entry, looked up): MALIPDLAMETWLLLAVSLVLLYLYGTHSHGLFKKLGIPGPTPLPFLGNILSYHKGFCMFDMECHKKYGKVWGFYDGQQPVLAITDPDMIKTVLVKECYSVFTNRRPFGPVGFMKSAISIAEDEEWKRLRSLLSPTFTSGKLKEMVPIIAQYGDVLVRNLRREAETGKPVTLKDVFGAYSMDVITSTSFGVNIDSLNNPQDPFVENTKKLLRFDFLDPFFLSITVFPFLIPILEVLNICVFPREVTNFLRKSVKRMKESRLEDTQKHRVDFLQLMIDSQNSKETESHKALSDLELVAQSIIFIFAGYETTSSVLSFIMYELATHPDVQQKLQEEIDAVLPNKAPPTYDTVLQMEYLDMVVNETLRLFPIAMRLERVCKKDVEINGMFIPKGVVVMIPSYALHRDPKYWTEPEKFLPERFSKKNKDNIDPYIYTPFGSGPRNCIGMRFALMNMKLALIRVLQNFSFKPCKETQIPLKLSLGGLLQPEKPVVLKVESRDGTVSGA
Outline: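 Human CYP3A4 dealkylates Luciferin-PPXE to luciferin, which luciferase detection converts to light. Substrate was at its KM (25uM), buffer 200mM KPO4, reaction 60 min at RT.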

CN(C)CS/C(N)=N/[C@H](O)C(Cl)(Cl)Cl
inactive: Potency [1] > 11.4 µM | activity change, negative = inhibition [2] 1.46% | activity change, negative = inhibition [3] 4.1% [at 2.29 µM] | activity change, negative = inhibition [4] 23.1% | activity, negative = inhibition [5] 3.46% | Potency [6] > 46 µM | Potency [7] > 9.22 µM | activity change, negative = inhibition [8] 3.54% [at 11.4 µM] | outcome [9] | activation [10] 7.72%

C[C@@H](O)CN(CCN(C[C@@H](C)O)C[C@@H](C)O)C[C@@H](C)O.O=[N+]([O-])O.[Cu]
active: Potency [3] 5.01 µM | Potency [11] 0.398 µM
inactive: Potency [1] > 11.4 µM | activity change, negative = inhibition [2] -0.101% | activity change, negative = inhibition [4] -2.32% | activity, negative = inhibition [5] 2.41% | Potency [6] > 46 µM | Potency [7] > 9.22 µM | activity change, negative = inhibition [8] -3.67% [at 11.4 µM] | outcome [9]

O=C(O)c1cc(N=Nc2ccc([As](=O)(O)O)cc2)ccc1O
inactive: Potency [1] > 11.4 µM | activity change, negative = inhibition [2] 6.37% | Potency [3] | activity change, negative = inhibition [4] 6.3% | activity, negative = inhibition [5] -0.258% | Potency [6] > 46 µM | Potency [7] > 9.22 µM | activity change, negative = inhibition [8] 2.47% [at 11.4 µM] | outcome [9] | Potency [12] | Potency [11]

Cc1c([C@@H](C)[C@H]2NC[C@H](C)C[C@@H]2O)ccc2c1C[C@@H]1[C@H]2CC=C2C[C@@H](O)CC[C@@]21C
inactive: Potency [1] > 11.4 µM | activity change, negative = inhibition [2] -4.38% | activity change, negative = inhibition [3] 1.3% [at 2.29 µM] | activity change, negative = inhibition [4] -6.08% | activity, negative = inhibition [5] -1.08% | Potency [6] > 46 µM | Potency [7] > 9.22 µM | activity change, negative = inhibition [8] -0.822% [at 11.4 µM] | outcome [9] | activation [10] 4.43%

C[C@]12CC[C@@H]3[C@H](CCC4=CC(=O)CC[C@]43C)[C@]1(O)CC[C@@]2(O)C(=O)CO
active: Potency [6] 0.822 µM
inactive: Potency [1] > 11.4 µM | activity change, negative = inhibition [2] -0.316% | activity change, negative = inhibition [3] 4.8% [at 2.29 µM] | activity change, negative = inhibition [4] 5.17% | activity, negative = inhibition [5] -1.84% | Potency [7] > 9.22 µM | activity change, negative = inhibition [8] 4.11% [at 11.4 µM] | outcome [9] | activation [10] 7.15%

O=C(O)C(=O)Cc1ccc2c(c1)OCO2
inactive: Potency [1] > 11.4 µM | activity change, negative = inhibition [2] 6.13% | activity change, negative = inhibition [4] 16.4% | activity, negative = inhibition [5] 3.17% | Potency [6] > 46 µM | Potency [7] > 9.22 µM | activity change, negative = inhibition [8] 4.31% [at 11.4 µM] | outcome [9] | Potency [11] | activation [10] -7.84%
active: Potency [3] 3.98 µM

C[n+]1c(/C=C\c2ccc(O)c3ncccc23)[se]c2ccccc21
inactive: Potency [1] > 11.4 µM | activity change, negative = inhibition [2] -7.45% | activity change, negative = inhibition [3] -22.7% [at 2.29 µM] | activity change, negative = inhibition [4] -19% | activity, negative = inhibition [5] 13% | Potency [6] > 46 µM | Potency [7] > 9.22 µM | activity change, negative = inhibition [8] -13.6% [at 11.4 µM] | outcome [9] | activity change, positive = activation [13] -31.7% [at 11.4 µM]

NCCP(=O)(O)O
inactive: Potency [1] > 11.4 µM | activity change, negative = inhibition [2] 3.81% | Potency [3] | activity change, negative = inhibition [4] 9.11% | activity, negative = inhibition [5] 10.6% | Potency [6] > 46 µM | Potency [7] > 9.22 µM | activity change, negative = inhibition [8] 3.4% [at 11.4 µM] | outcome [9] | activation [10] 0.635%

O=C(O)Cc1ccc([N+](=O)[O-])cc1[N+](=O)[O-]
inactive: Potency [1] > 11.4 µM | activity change, negative = inhibition [2] -0.903% | activity change, negative = inhibition [4] -1.68% | activity, negative = inhibition [5] 5.17% | Potency [6] > 46 µM | Potency [7] > 9.22 µM | activity change, negative = inhibition [8] 4.4% [at 11.4 µM] | outcome [9]
active: Potency [3] 3.98 µM

O=[As](O)(O)c1ccc(N=Nc2ccc(O)cc2)cc1
inactive: Potency [1] > 11.4 µM | activity change, negative = inhibition [2] 3.33% | Potency [3] | activity change, negative = inhibition [4] 9.82% | activity, negative = inhibition [5] 3.63% | Potency [6] > 46 µM | Potency [7] > 9.22 µM | activity change, negative = inhibition [8] -2.48% [at 11.4 µM] | outcome [9] | activation [10] 5.33%

N[C@H](Cc1ccccc1)c1nn[nH]n1
inactive: Potency [1] > 11.4 µM | activity change, negative = inhibition [2] 11.1% | activity change, negative = inhibition [4] 1.74% | activity, negative = inhibition [5] -5.07% | Potency [6] > 46 µM | Potency [7] > 9.22 µM | activity change, negative = inhibition [8] 5.89% [at 11.4 µM] | outcome [9]
active: Potency [3] 10 µM

O=C(O)C[O][Sb][O]CC(=O)O
inactive: Potency [1] > 11.4 µM | activity change, negative = inhibition [2] 4.83% | activity change, negative = inhibition [3] -7.8% [at 2.29 µM] | activity change, negative = inhibition [4] 6.08% | activity, negative = inhibition [5] 7.88% | Potency [6] > 46 µM | Potency [7] > 9.22 µM | activity change, negative = inhibition [8] 1.01% [at 11.4 µM] | outcome [9] | Potency [11]
